RMI FANCM FP: RMI-FANCM interaction inhibition. AID 1159607. 70,000 compounds, 0.58% hits. Fluorescence polarization, RMI core complex with F-MM2 peptide; hits give low values. FP signal (polarization) at 33 µM; in the data active = FP signal below about 40
Starred values were filed as active, the others as inactive; ! = not confirmed by another sample. This is one part of a sample in which hits are shown more often than they occur.

SMILES	RMI FANCM FP
Cc1ccc(Cl)cc1N1CCN(S(=O)(=O)CCN2C(=O)CCCC2=O)CC1	63
COc1cc(O)c2c(=O)c(-c3ccc(O)cc3)coc2c1	51
CCOC(=O)c1sc2nc(C)cc(C)c2c1NC(=O)C1COc2ccccc2O1 (stereo not drawn)	58
O=C(CSc1nc2c(oc3ccccc32)c(=O)n1CC1CCCO1)Nc1cccc(Cl)c1 (stereo not drawn)	67
c1csc(-c2ccnc(SCc3ccc4nonc4c3)n2)c1	68
Cc1ccc(N=C2NC(=O)/C(=C/c3cccnc3)S2)cc1	64
O=C(O)c1ccccc1Nc1ccccc1	55
O=S(=O)(Nc1c(Cl)c(Cl)c(O)c2ccccc12)c1ccccc1	54
O=c1ccc2cc(O)c(O)cc2o1	41
COc1cccc(C(=O)NCC(c2ccc3c(c2)CCCN3C)N2CCCCC2)c1OC (stereo not drawn)	66
CCCN1CCCc2cc(CCNC(=O)C(C)(C)C)ccc21	16*
O=C(O)Cc1csc(Nc2cccc(C(F)(F)F)c2)n1	68
COc1ccc(CCN2CCC(Nc3nc4ccccc4n3Cc3ccc(F)cc3)CC2)cc1	20*!
CC1(C)CC(=O)c2c(nc(SCCC(=O)Nc3ccc(F)cc3)c(C#N)c2-c2ccccc2)C1	99
Cc1ccc(S(=O)(=O)CC(=O)Nc2sc3c(c2C(N)=O)CCN(C(C)C)C3)cc1	57
Cc1ccccc1-c1nsc(SCC(N)=O)n1	115
COc1cccc(CSc2nc(CC(=O)NC3CC3)cc(=O)[nH]2)c1	54
Cc1ccc(C)c(S(=O)(=O)n2cccn2)c1	63
COc1ccc(-c2c3c(nc4sc(C(=O)Nc5ccc(Cl)cc5)c(N)c24)CC(C)(C)CC3=O)cc1	90
Cc1cccc(NC(=O)NCCS(=O)(=O)c2c(C)n(Cc3ccc(F)cc3)c3ccccc23)c1	57
COCCN1CCCc2ccc(NS(=O)(=O)Cc3cccc(C)c3)cc21	0*
O=C(NCc1ccccn1)Nc1c[nH]c2ccccc12	25*
CC(=O)Oc1ccccc1C(=O)O	50
CC1CCc2oc3c(cc(NS(=O)(=O)c4ccc(Br)cc4)c4ccccc43)c2C1 (stereo not drawn)	35
C[N+](C)(C)CCSSCC[N+](C)(C)C	59
SMILES	RMI FANCM FP
O=C(CSc1nc(-c2ccc(O)c(O)c2)cs1)c1cc([N+](=O)[O-])cs1	57
COc1ccc(-c2cc(-c3ccccc3)nc3sc(C(=O)Nc4nsc(-c5ccccc5)n4)c(N)c23)cc1OC	128
CNC(=S)NNc1nc2sc3c(c2c(=O)[nH]1)CCCC3	59
O=C1NC(=Nc2ccccc2)SC1Cc1cccc([N+](=O)[O-])c1 (stereo not drawn)	-6*
C[C@]12CCC(=O)C=C1CCC1C2C(=O)C[C@@]2(C)C1CC[C@]2(O)C(=O)CO (stereo partly drawn)	-7*
CCOc1ccc(-n2c(SCC(=O)Nc3cc(C)ccc3C)nc3c(oc4ccccc43)c2=O)cc1	55
O=C(Nc1cccs1)N1CCn2cccc2C1c1ccc(F)cc1 (stereo not drawn)	15*
COc1ccc(-c2c(C#N)c(SCC(=O)c3ccc4c(c3)OCO4)nc3c2C(=O)CC(C)(C)C3)cc1	143
O=C(Nc1nc(-c2cc(Cl)sc2Cl)cs1)c1cccs1	61
O=C(CNC(=O)c1ccc(S(=O)(=O)N2CCOCC2)cc1)NNC(=O)Nc1ccc(Cl)cc1	54
O=C(O)c1ccc(-c2ccc(Cl)cc2[N+](=O)[O-])o1	54
NC(=O)SCC(=NS(=O)(=O)c1ccc(Cl)cc1)Nc1cccc2ccccc12	30*
O=C(NC1CC1)c1ccc(OCc2ccc3ccccc3n2)cc1	59
O=C(O)C1(c2cccs2)CCCC1	63
CC(C)Oc1ccccc1Oc1ccc(N)cn1	50
CNC(=O)Cc1csc(Nc2ccc(OC(F)(F)F)cc2)n1	61
O=C(COc1ccccc1)NCC1(c2cccs2)CCCC1	68
Cc1cc(=O)oc2cc(O)ccc12	51
Cc1cc(NS(=O)(=O)c2ccc(NC(=O)c3cc4cc([N+](=O)[O-])ccc4s3)cc2)no1	55
Cc1cc(C(=O)N(CCCN(C)C)c2nc3ccc(Cl)cc3s2)on1	78
O=C1/C(=C/c2ccc(Cl)cc2)Oc2cc(O)ccc21	-17
NC(=O)C1Cc2ccccc2N1C(=O)C1CC1 (stereo not drawn)	66
c1ccc2c(c1)nc1n2CCN1	65
COc1ccc(-c2csc3c(=O)n(Cc4cccc(Cl)c4)cnc23)cc1OC	60
COc1ccc(/C=C2\SC(=S)N(CCC(=O)Nc3cc(C)on3)C2=O)cc1OC	58
SMILES	RMI FANCM FP
COc1ccc(S(=O)(=O)NCc2ccco2)c(C)c1C	64
Cc1sc(N)c(C(N)=O)c1C	15*
c1ccc2c(c1)Nc1nc3ccccc3nc1O2	57
O=C1c2cccc3c(Br)ccc(c23)C(=O)N1CCO	-1*
Cn1c(=O)c2c(O)c(C=Nc3cccc([N+](=O)[O-])c3)c(=O)n(C)c2n(C)c1=O	28*
CCCCCC(=O)N=Nc1c(O)[nH]c2ccc([N+](=O)[O-])cc12	65
COc1cccc(NC(=O)Nc2ccc(S(=O)(=O)Nc3cc(C)on3)cc2)c1	57

Screening data from PubChem.
